Screens from PubChem BioAssay.
SKN-1 inh: C. elegans SKN-1 inhibition; AID 624304; actives 0.49% (n = 360,000); C. elegans VP596 Pgst-4::GFP/RFP ratio, acrylamide-induced, 24 h; inhibition, % at 21.8 µM;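 active means interference check ratio from 0.5 to 1.5 plus GFP to RFP signal ratio inhibition reaching or exceeding a fixed threshold, cut at about 30% in these data, passing the limit was not always enough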
Myeloid diff MLP: compounds promoting myeloid differentiation; ER-HoxA9 myeloid progenitors, lysozyme-GFP differentiation, flow cytometry; calls only at 10 µM; actives 1% (n = 360,000);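 active means normalized GFP-positive differentiation at or above the plate's own cutoff, the solvent-only control mean plus 3 SD; inconclusive means no clear call, values can overlap the other calls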;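 further: cells exposed to compound for four days before flow analysis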
ATG4B inhibitor: blocks human ATG4B protease cleavage of LC3 substrate; Q9Y4P1; ATG4B cleavage of LC3-PLA2, NBD-HPC fluorescence, 1 h; inhibition, % at 8.33 µM; actives 0.51% (n = 340,000); in the data active means inhibition above about 40%
CHRM1 PAM: positive allosteric modulators of human M1 muscarinic receptor | P11229 | CHO-K1 hM1, Fluo-8 calcium fluorescence, ACh EC20; 0% = ACh EC20, 100% = maximal ACh | activation, % at 3 µM | actives 0.088% (n = 360,000); in the data active means activation above about 19%, passing the limit was not always enough
Target sequence (P11229 whole entry, looked up): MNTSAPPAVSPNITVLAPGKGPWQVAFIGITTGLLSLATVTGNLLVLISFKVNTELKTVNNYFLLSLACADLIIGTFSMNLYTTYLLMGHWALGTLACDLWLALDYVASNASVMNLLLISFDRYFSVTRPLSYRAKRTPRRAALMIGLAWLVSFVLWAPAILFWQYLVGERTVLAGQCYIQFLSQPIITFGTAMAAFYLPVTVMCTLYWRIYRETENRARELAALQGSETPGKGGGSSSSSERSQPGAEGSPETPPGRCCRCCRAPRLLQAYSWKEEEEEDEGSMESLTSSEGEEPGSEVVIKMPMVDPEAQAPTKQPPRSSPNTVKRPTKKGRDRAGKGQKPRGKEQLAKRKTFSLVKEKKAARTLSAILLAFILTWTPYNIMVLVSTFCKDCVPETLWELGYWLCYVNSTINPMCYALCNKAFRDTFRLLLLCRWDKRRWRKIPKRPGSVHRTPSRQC
M1 ag: agonists of human M1 muscarinic receptor; CHO-K1 hM1, Fluo-8 calcium fluorescence, agonist mode; 0% DMSO, 100% acetylcholine EC100; P11229; actives 0.33% (n = 360,000); AID 588814; activation, % at 3 µM;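 active means activation above the run's mean compound activation plus 3 SD, cut at about 16% in these data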;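 further: peak over basal fluorescence ratio within a 140 s kinetic read after compound addition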
CHRM1 antagonist: blocks human M1 muscarinic receptor | P11229 | CHO-K1 hM1, Fluo-8 calcium fluorescence, ACh EC80 antagonist | inhibition, % at 3 µM | actives 1.3% (n = 360,000) | AID 588852;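 active means percent inhibition above its own plate's cutoff, namely the mean of that plate's compound wells plus 3 SD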;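 further: peak over basal fluorescence ratio during 140 s after agonist addition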
Numbers stand for hits; i = inactive; ? = inconclusive; nt = no result given; + = active, no number. Shown are actives, neighbours in structure and some others; about 3.5% of the full set was active somewhere.

SMILES | SKN-1 inh | Myeloid diff MLP | ATG4B inhibitor | CHRM1 PAM | M1 ag | CHRM1 antagonist
Cc1ccc(C2(C)NC(=O)N(CC(=O)N(C)CC(=O)Nc3cccc(F)c3)C2=O)cc1 (stereo not drawn) | i | i | i | i | i | i
CC(C)Oc1cccc(C(=O)Nc2ccc(N3CCN(C)CC3)cc2)c1 | i | i | i | i | i | i
CCc1cc(C(=O)O)c(NC(=O)c2cc(OC)c(OC)c(OC)c2)s1 | i | nt | i | i | i | i
CCCc1nnc(SCC(=O)NC2CC2)n1CC | i | nt | i | i | i | i
Clc1ccc(N2O[C@H]3C=C[C@@H]2C3)nc1 | i | i | nt | i | i | i
Cc1cc(/C=C(\C#N)C(=O)Nc2ccc(F)cc2)c(C)n1-c1ccc(N2CCOCC2)c([N+](=O)[O-])c1 | 38 | i | i | i | i | i
CCC(=O)Nc1nc(CC(=O)Nc2ccccc2OC)cs1 | 35.5 | i | i | i | i | i
COc1cc(/C=C2\C(=N)N3N=C(S(C)(=O)=O)SC3=NC2=O)cc(OC)c1OCCOc1ccccc1C | i | i | 77 | i | i | i
O=C(O)c1cccc(NC(=O)c2ccccc2NC(=O)c2cccc([N+](=O)[O-])c2)c1 | i | + | i | i | i | i
O=C(CCCN1C(=O)/C(=C\c2cccs2)SC1=S)Nc1ccc(C(=O)O)cc1 | i | i | i | i | i | i
CC(=O)N[C@@H]1C=C[C@@H](CC(=O)NCc2ccc(Cl)cc2)O[C@@H]1CO | i | i | nt | nt | nt | nt
Cc1cc(C)n2nc(SC(C)C(=O)Nc3ccccc3F)nc2n1 (stereo not drawn) | i | i | i | i | i | i
COc1ccc(C(=O)C2CCCN(C(=O)c3c4c(nn3C)CCCC4)C2)cc1F (stereo not drawn) | i | + | i | i | i | i
COc1cc(CCC(=O)OCC(=O)Nc2sccc2C(N)=O)cc(OC)c1OC | i | i | i | i | i | 37
O=S(=O)(O)c1cc(O)ccc1O | i | i | i | i | 35 | i
C/C(=C(/CCO)SSCC1CCCO1)N(C=O)Cc1cnc(C)nc1N (stereo not drawn) | i | + | i | i | i | i
O=C(C[C@@H]1C[C@H]2c3cc(NC(=O)NC4CCCCC4)ccc3O[C@H]2[C@H](CO)O1)NC1CCCCC1 | i | i | nt | i | i | i
O=C(C[C@H]1C/C=C\C[C@@H](Cc2ccc(F)cc2)C(=O)OC[C@@H](Cc2c[nH]c3ccccc23)NC1=O)NCCO | i | i | i | i | i | i
O=S(=O)(NC(=S)NC1CCCCC1)c1ccc(Br)cc1 | i | i | i | i | i | i
CC1(c2ccc(OC(F)F)cc2)NC(=O)N(CC(=O)Nc2ccc(Cl)cc2F)C1=O (stereo not drawn) | i | i | i | i | 16.6 | i
Cc1cccc(NC(=O)CSc2nnc(NC(=O)c3ccco3)s2)c1 | i | i | i | i | i | i
COc1cc(OC)cc(-c2nnc(SCC(=O)N(Cc3ccccc3)C(C)(C)C)o2)c1 | i | + | i | i | i | i
O=C(NCc1ccccc1)c1cc(C2COCCN2C(=O)c2ccccc2)on1 (stereo not drawn) | i | i | nt | i | i | i
Cc1ccccc1C(=O)NCC(=O)N1CCN(C/C=C/c2ccccc2)CC1 | i | i | i | i | 23.0 | 33.3
COC(=O)c1ccc(CSc2nnc(-c3c[nH]c4ccccc34)n2C)o1 | i | i | i | i | i | i
SMILES | SKN-1 inh | Myeloid diff MLP | ATG4B inhibitor | CHRM1 PAM | M1 ag | CHRM1 antagonist
COc1ccc(C(=O)Nc2cccc(NC(C)=O)c2)cc1OC | i | + | i | i | i | i
O=C(CSc1nnc2scc(-c3ccccc3)n12)N1CCN(Cc2ccccc2)CC1 | i | i | i | i | i | i
COc1ccc(-c2csc(NC(=O)C3=NN(c4ccccc4)C(=O)CC3)n2)cc1 | i | i | i | i | i | 24.0
CCN1CCN(c2ccc(NC(=O)c3cccc(OCc4ccccc4)c3)cc2)CC1 | i | i | i | i | i | 81.1
CC(C)N(C(=O)CSc1nnc(-c2cc3ccccc3cc2O)n1Cc1ccco1)C(C)C | i | i | i | i | i | i
CC(c1nc2ccccc2n1Cc1ccccc1)n1c(-c2cnccn2)nc2ccccc21 (stereo not drawn) | i | i | nt | nt | nt | nt
CC(Oc1ccc(C#N)cc1)C(=O)Nc1ccc(-n2cnnn2)cc1 (stereo not drawn) | i | i | i | i | 17.0 | i
COC(=O)[C@]12CCCCC=C1N(CCc1ccc(OC)c(OC)c1)C(=O)[C@H](CC(=O)NCc1cccs1)C2 | i | i | nt | nt | nt | nt
CN(C)c1ccc(N=Cc2ccco2)cc1 | i | + | i | i | i | i
O=C1C2CC=CCC2C(=O)N1c1ccc(NCCc2ccccc2)c([N+](=O)[O-])c1 (stereo not drawn) | i | i | i | i | i | i
O=c1c2cc(Br)ccc2nc2n1CCCCC2 | i | i | i | i | i | 86
CC(=O)Nc1ccc(N/C(N)=N/c2nc(C)cc(C)n2)cc1 | i | i | i | i | i | i
C/C(CCS(=O)(=O)c1ccccc1)=N/O | i | nt | i | i | i | i
C#CCOCCOCCOCCNc1nc(N2CCN(C(=O)CCCCCCCCCCNC(=O)[C@H](CCCCN)n3cc(C[C@@H](C)CC)nn3)CC2)nc(N2CCN(C(=O)CCCCCCCCCCNC(=O)[C@@H]([C@H](C)O)n3cc(C)nn3)CC2)n1 | i | i | 52.8 | i | i | i
CCOC(=O)c1c(C)[nH]c(C(=O)CN2C(=O)NC(C)(C)C2=O)c1C | i | i | i | i | i | i
O=C(NCc1ccncc1)C(=O)Nc1ccc2c(c1)OCO2 | i | i | i | i | i | i
CC1CN(C)C(C)C/C1=N/Oc1ccccc1[N+](=O)[O-] (stereo not drawn) | i | i | i | i | i | 41.9
Cc1c(CCC(=O)NCCCn2ccnc2)c(=O)oc2c(C)c3oc4c(c3cc12)CCCC4 | i | + | i | i | i | i
CS(=O)(=O)N1CCc2cc(S(=O)(=O)Nc3ccc4c(c3)OCCO4)ccc21 | i | i | i | i | i | 33
CCCNC(=O)Cn1c(=O)/c(=C\c2ccc(-c3ccc([N+](=O)[O-])cc3)o2)s/c1=C\C(=O)C(C)(C)C | i | + | i | i | 21.9 | 36.7
O=[N+]([O-])c1ccc(C2(O)CN(c3ccccc3)C3=[N+]2CCS3)cc1 (stereo not drawn) | i | i | i | i | i | i
O=[N+]([O-])c1cccc(OCCCN2CCC(Cc3ccccc3)CC2)c1 | i | i | i | i | i | 77
COc1cc(/C=C2/S/C(=N/S(=O)(=O)c3ccccc3)NC2=O)c([N+](=O)[O-])cc1OC | i | i | i | i | i | i
Cc1ccc2c(c1)nnn2C1CCN(S(=O)(=O)c2ccc3ccccc3c2)CC1 | i | i | i | i | i | i
COCCNC(=S)N1CCN(C(c2ccccc2)c2ccccc2)CC1 | i | i | i | i | i | i
CCc1nc2ccc(C(=O)Nc3ccc(C(=O)N(C)C)cc3)cn2c1N(C)CCCc1ccccc1 | i | i | nt | i | i | 39
c1ccc(-c2ccccc2OCCCCN2CCCCC2)cc1 | i | i | i | i | i | 32
